Reference: PubChem BioAssay (Tox21)
Records with an inconclusive call do not appear. The source made the active and inactive calls. Unless noted, the call rests on the fitted dose curve; in most records, active means well fitted curve in the direction sought with a large enough effect in the repeat runs; inconclusive means weak or mixed curves; inactive means no such curve, though single readings can be large; an effect the other way counts as inactive or inconclusive.

Columns and labels:
[1] = A CellTox Green Cytotoxicity Assay to monitor cytotoxicity in HepG2 cells - 8 hour (AID 1224890); further: nearly all actives have a fitted effect of over 45% in size
Method in brief: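 Fluorescent DNA-binding dye, 600 HepG2 cells/well, 5 h preincubation then compound in DMSO; same plates read at 0–40 h, 37 C.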

[2] = qHTS assay to identify small molecule antagonists of the androgen receptor (AR) signaling pathway using the MDA cell line in the presence of 0.5 nM R1881 - cell viability counter screen (AID 1259242); further: nearly all actives have a fitted effect of over 45% in size
Method in brief: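 Human breast carcinoma MDA-kb2 cells, cultured without CO2, receive compounds alongside 0.5 nM (final) R1881 agonist. After 16 hr at 37C, viability is taken as live-cell protease signal.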

[3] = molecular target: Androgen receptor (Homo sapiens) (UniProt P10275); assay: qHTS assay to identify small molecule antagonists of the androgen receptor (AR) signaling pathway using the MDA cell line in the presence of 0.5 nM R1881 (AID 1259243); further: nearly all actives have a fitted effect of over 50% in size; further: potency means the concentration at half of the fitted maximal effect
Method in brief: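 Cells: MDA-kb2 (MMTV-luc). Stimulus: 0.5 nM R1881. Time: 16 hr, 37C, no CO2. Detection: ONE-Glo luminescence after 30 min at RT.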

[4] = qHTS assay to identify small molecule phospholipidosis (PLD) inducers (AID 1259344; active means well fitted curve in the direction sought with a large enough effect; an effect the other way counts as inactive or inconclusive)
Method in brief: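 Read-out is LipidTOX Red fluorescence (ex 595/em 615) imaged in HepG2 cells after 24 h compound exposure at 37 C, with Hoechst nuclear counterstain (ex 352/em 461) allowing per-cell normalisation.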

[5] = qHTS assay to identify small molecule HDAC inhibitors (AID 1259364); further: potency means the concentration at half of the fitted maximal effect;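 further: wild-type HCT-116 cells with endogenous class I/II HDAC activity; nearly all actives have a fitted effect of over 45% in size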; on activity change, negative = inhibition: top concentration of the series differs between compounds
Method in brief: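 After a 2 hr compound incubation (37C, 5% CO2), HCT-116 cells seeded at 1,500/well the day before received HDAC-Glo reagent; signal read as luminescence after 30 min at room temperature.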

[6] = qHTS assay to identify small molecule HDAC inhibitors - cell viability counter screen (AID 1259365); further: series mostly up to about 92 µM; nearly all actives have a fitted effect of over 50% in size
Method in brief: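 Following a 2hr exposure of overnight-plated wild-type HCT-116 cells to DMSO-delivered compounds, CellTiter-Glo was added and luminescence recorded after 30min at room temperature.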

[7] = qHTS assay to identify small molecule agonists of the sonic hedgehog signaling (Shh) pathway - cell viability counter screen (AID 1259366); further: nearly all actives have a fitted effect of over 50% in size
Method in brief: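 After a 4hr attachment at 37C, NIH/3T3 cells bearing an integrated Gli1-driven luciferase reporter were dosed with compounds. Treatment lasted 24hr, with the final hour including CellTiter-Fluor for a fluorescence viability measurement.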

[8] = qHTS assay to identify small molecule antagonists of the sonic hedgehog signaling (Shh) pathway - cell viability counter screen (AID 1259367); further: nearly all actives have a fitted effect of over 55% in size
Method in brief: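 Fluorescence read-out (CellTiter-Fluor, 1 hr at 37C) taken after 23 hr compound treatment of 3T3 Gli1-Luc cells stimulated with conditioned medium. Cells were seeded at 2,000 per well and pre-incubated 4 hr.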

[9] = qHTS assay to identify small molecule agonists of the sonic hedgehog signaling (Shh) pathway (AID 1259368; calls by dose curve;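 further: NIH/3T3-derived 3T3Gli1-Luc cells carrying a stable Gli1-driven firefly luciferase reporter; series mostly up to about 92 µM; nearly all actives have a fitted effect of over 15% in size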)
Method in brief: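 Stable NIH/3T3 Gli1-Luc reporter clone; 24 hr cpd exposure after a 4 hr settling period; luminescence endpoint.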

[10] = qHTS assay to identify small molecule antagonists of the sonic hedgehog signaling (Shh) pathway (AID 1259369; calls by dose curve; further: nearly all actives have a fitted effect of over 45% in size)
Method in brief: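 Gli1 transcriptional reporter (firefly Luc) in NIH/3T3 background, conditioned-medium activated. 24hr exposure, luminescence endpoint.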

[11] = molecular target: Estrogen receptor beta (Homo sapiens) (UniProt Q92731); assay: qHTS assay to identify small molecule agonists of the estrogen receptor beta (ER-beta) signaling pathway (AID 1259377; active means well fitted activation curve with a large enough effect in the signal ratio in the repeat runs, not every such curve was filed as active; the % refers to the signal ratio)
Method in brief: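 In HEK293T cells bearing a UAS-beta-lactamase reporter under ER-beta control, DMSO-delivered compounds were incubated for 16 hr at 37C. Activity was detected as fluorescence 2 hours after LiveBLAzer B/G FRET substrate addition.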

[12] = molecular target: Estrogen receptor beta (Homo sapiens) (UniProt Q92731); assay: qHTS assay to identify small molecule antagonists of the estrogen receptor beta (ER-beta) signaling pathway (AID 1259378; active means well fitted inhibition curve with a large enough effect in the signal ratio in the repeat runs, not every such curve was filed as active; the % refers to the signal ratio)
Method in brief: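 ER-beta-UAS-bla HEK293T cells in 2% charcoal-stripped FBS medium treated with compound plus 1nM final 17-beta-estradiol for 16 hr at 37C. Beta-lactamase reporter read by FRET substrate fluorescence after 2 hours at room temperature.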

[13] = qHTS assay to identify small molecule agonists of the androgen receptor (AR) signaling pathway in the presence of an antagonist - cell viability counter screen (AID 1259379); further: nearly all actives have a fitted effect of over 25% in size; further: potency means the concentration at half of the fitted maximal effect;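 on activity change, negative = cytotoxicity: MDA-kb2 human breast cancer cells carrying an MMTV luciferase reporter; series mostly up to about 92 µM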
Method in brief: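 Counter screen for cell viability run in parallel with the AR agonist-mode luciferase assay. MDA-kb2 cells were co-treated with nilutamide (3.0uM final) and compounds, then incubated 16 hr at 37C, and CellTiter-Fluor fluorescence was measured.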

[14] = molecular target: Androgen receptor (Homo sapiens) (UniProt P10275); assay: qHTS assay to identify small molecule agonists of the androgen receptor (AR) signaling pathway in the presence of an antagonist (AID 1259381; calls by dose curve; further: nearly all actives have a fitted effect of over 15% in size)
Method in brief: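 AR antagonist background: nilutamide 3.0uM final. Cell line: MDA-kb2, MMTV-driven luciferase, responsive to both AR and GR. Exposure 16hr, 37C, no CO2; ONE-Glo luminescence.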

[15] = molecular target: Estrogen receptor (Homo sapiens) (UniProt P03372); assay: qHTS assay to identify small molecule agonists of the estrogen receptor alpha (ER-alpha) signaling pathway in the presence of an antagonist (AID 1259383; calls by dose curve; further: top concentration of the series differs between compounds; nearly all actives have a fitted effect of over 15% in size)
Method in brief: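 ER-alpha agonism measured under antagonist challenge: 10.0nM ICI-182,780 (final) plus compound, 15 concentrations, 22hr, VM7Luc4E2 ERE-luciferase cells. Read by luminescence.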

[16] = qHTS assay to identify small molecule agonists or antagonists of the thyroid stimulating hormone receptor (TSHR) signaling pathway - wild type cell line counter screen (AID 1259384; calls by dose curve)
Method in brief: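 Wild-type Hek293 cells, 800/well, 18 h at 37C, then compound with Ro20-1724 for 30 min RT. cAMP by HTRF (cAMP-d2/anti-cAMP cryptate), 1 h RT, fluorescence read. 15 concentrations, triplicates.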

[17] = qHTS assay to identify small molecule antagonists of the estrogen receptor alpha (ER-alpha) signaling pathway using the BG1 cell line in the presence of 0.1 nM 17-beta-estradiol - cell viability counter screen (AID 1259241); further: nearly all actives have a fitted effect of over 40% in size
Method in brief: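 Measures cytotoxicity alongside the ER-alpha antagonist readout: VM7Luc4E2 cells, charcoal-stripped serum, 0.1 nM 17beta-estradiol final, 22 hr compound incubation at 37C, CellTiter-Fluor fluorescence.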

[18] = qHTS assay to identify small molecule agonists of the estrogen receptor beta (ER-beta) signaling pathway - cell viability counter screen (AID 1259380); further: nearly all actives have a fitted effect of over 30% in size
Method in brief: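 In this qHTS counter screen, HEK293T cells carrying an ER-beta/UAS beta-lactamase reporter, grown in 2% charcoal-stripped FBS, received compound for 16 hr; ATP-based CellTiter-Glo luminescence was then read after 30 min at room temperature.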

[19] = qHTS assay to identify small molecule antagonists of the estrogen receptor beta (ER-beta) signaling pathway - cell viability counter screen (AID 1259382); further: series mostly up to about 92 µM; nearly all actives have a fitted effect of over 55% in size
Method in brief: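 HEK293T ER-beta-UAS-bla, 2% charcoal-stripped FBS; compounds + 1nM E2 16 hr 37C; CellTiter-Glo luminescence, 30 min RT.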

[20] = molecular target: Estrogen receptor (Homo sapiens) (UniProt P03372); assay: qHTS assay to identify small molecule antagonists of the estrogen receptor alpha (ER-alpha) signaling pathway using the BG1 cell line in the presence of 0.1 nM 17-beta-estradiol (AID 1259244); further: nearly all actives have a fitted effect of over 50% in size
Method in brief: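 Seeding of stripped-serum-adapted VM7Luc4E2 cells, 24 h attachment, compound transfer, then 0.1 nM final 17beta-estradiol; after 22 h incubation, ONE-Glo reagent and luminescence reading.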
On the % scale 0 is the no-effect control and ±100 the full control effect.

Androgen receptor (Homo sapiens), sequence (P10275 whole entry, looked up): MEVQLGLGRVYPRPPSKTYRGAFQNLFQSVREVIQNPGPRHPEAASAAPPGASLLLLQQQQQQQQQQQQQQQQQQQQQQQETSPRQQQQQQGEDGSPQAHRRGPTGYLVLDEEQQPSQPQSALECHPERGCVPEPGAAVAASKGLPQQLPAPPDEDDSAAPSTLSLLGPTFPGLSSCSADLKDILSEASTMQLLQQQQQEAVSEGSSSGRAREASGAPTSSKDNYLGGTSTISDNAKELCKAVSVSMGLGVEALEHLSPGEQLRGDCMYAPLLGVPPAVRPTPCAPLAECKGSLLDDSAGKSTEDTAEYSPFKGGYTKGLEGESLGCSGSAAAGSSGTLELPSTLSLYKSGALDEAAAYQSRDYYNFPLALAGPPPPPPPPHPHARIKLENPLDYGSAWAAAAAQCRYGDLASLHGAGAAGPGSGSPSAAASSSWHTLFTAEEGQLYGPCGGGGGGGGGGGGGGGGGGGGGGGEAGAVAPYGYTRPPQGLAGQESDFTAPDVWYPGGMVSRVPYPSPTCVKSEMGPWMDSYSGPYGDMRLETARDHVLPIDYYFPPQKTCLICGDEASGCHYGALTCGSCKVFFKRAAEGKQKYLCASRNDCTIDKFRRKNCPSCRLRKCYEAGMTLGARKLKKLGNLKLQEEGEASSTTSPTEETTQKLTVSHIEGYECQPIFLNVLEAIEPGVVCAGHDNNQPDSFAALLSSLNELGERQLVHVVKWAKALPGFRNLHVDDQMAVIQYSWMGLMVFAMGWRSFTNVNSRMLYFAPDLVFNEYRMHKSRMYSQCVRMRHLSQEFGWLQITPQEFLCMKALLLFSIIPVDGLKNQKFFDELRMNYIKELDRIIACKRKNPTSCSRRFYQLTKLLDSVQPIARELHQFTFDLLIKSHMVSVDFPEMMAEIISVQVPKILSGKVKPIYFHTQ
Estrogen receptor beta (Homo sapiens), sequence (Q92731 whole entry, looked up): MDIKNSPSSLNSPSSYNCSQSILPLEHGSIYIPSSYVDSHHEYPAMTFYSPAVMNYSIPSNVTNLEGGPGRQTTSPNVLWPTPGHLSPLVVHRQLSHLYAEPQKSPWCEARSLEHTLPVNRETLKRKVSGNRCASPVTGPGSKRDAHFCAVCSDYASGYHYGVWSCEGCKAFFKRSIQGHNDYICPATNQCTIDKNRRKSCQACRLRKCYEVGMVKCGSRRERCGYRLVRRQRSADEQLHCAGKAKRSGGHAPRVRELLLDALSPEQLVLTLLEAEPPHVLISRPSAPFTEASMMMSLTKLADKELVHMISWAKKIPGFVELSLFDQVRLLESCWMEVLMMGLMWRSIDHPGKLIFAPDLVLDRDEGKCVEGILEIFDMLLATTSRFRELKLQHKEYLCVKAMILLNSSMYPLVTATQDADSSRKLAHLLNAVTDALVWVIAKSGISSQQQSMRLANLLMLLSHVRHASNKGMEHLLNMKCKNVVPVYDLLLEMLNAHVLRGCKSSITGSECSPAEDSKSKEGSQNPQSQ
Estrogen receptor (Homo sapiens), sequence (P03372 whole entry, looked up): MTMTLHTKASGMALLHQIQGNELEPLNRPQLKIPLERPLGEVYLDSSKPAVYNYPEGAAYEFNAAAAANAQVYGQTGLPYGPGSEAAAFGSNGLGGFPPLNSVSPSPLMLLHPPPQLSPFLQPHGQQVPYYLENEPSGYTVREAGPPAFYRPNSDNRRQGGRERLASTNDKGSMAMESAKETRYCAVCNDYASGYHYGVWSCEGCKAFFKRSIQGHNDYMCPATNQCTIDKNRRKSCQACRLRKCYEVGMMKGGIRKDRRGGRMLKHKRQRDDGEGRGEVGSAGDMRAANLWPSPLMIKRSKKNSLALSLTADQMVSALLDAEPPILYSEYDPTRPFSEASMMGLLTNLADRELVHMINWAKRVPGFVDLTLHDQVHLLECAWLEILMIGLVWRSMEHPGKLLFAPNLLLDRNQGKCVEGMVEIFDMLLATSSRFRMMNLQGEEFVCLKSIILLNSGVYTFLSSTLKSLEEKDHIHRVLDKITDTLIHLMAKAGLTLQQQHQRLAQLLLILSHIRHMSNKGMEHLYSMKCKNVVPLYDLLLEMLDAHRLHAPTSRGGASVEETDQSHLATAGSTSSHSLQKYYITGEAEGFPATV

O=C(Nc1ccc(Cl)c(Cl)c1)C1CC1
active: Potency [3] 5.96 µM
inactive: outcome [1] | outcome [2] | outcome [4] | Potency [5] | outcome [6] | Potency [7] | Potency [8] | outcome [9] | Potency [10] | Potency [11] | outcome [12] | Potency [13] | Potency [14] | outcome [15] | outcome [16]

C[Si](C)=O
inactive: cytotoxicity increase [1] -1.81% [at 6.97 µM] | activity change, negative = cytotoxicity [17] -11.4% [at 8.39 µM] | viability change, negative = cytotoxic [2] 2.02% [at 8.39 µM] | activity change, negative = inhibition [5] 1.64% [at 8.39 µM] | activity change, negative = cytotoxicity [6] 2.53% [at 8.39 µM] | viability change, negative = cytotoxic [7] -1.38% [at 8.39 µM] | viability change, negative = cytotoxic [8] 0.12% [at 8.39 µM] | activity change [9] 0.132% [at 8.39 µM] | activity change, negative = inhibition [10] 4.44% [at 8.39 µM] | activity change, negative = cytotoxicity [18] 5.93% [at 8.39 µM] | activity change, negative = cytotoxicity [19] 0.879% [at 8.39 µM] | cAMP activity change [16] -4.18% [at 8.39 µM]

CCC(C=O)CC
inactive: outcome [1] | Potency [17] | outcome [2] | Potency [5] | outcome [6] | outcome [9] | Potency [10] | Potency [11] | outcome [12] | Potency [13] | Potency [18] | outcome [16]

CC(C)CC(C)CC(C)CC(C)COC(=O)c1ccccc1C(=O)OCC(C)CC(C)CC(C)CC(C)C (stereo unspecified)
inactive: outcome [1] | Potency [17] | outcome [2] | Potency [5] | outcome [6] | outcome [9] | Potency [13] | Potency [18] | outcome [19] | outcome [16]

N[C@@H](CCC(=O)Nc1ccc([N+](=O)[O-])cc1)C(=O)O
inactive: outcome [1] | Potency [17] | Potency [3] | Potency [20] | Potency [5] | outcome [6] | Potency [8] | outcome [9] | Potency [10] | Potency [11] | outcome [12] | Potency [14] | outcome [19] | outcome [15] | outcome [16]
active: Potency [13] 48.6 µM

Cc1ccccc1N=O
inactive: outcome [1] | Potency [17] | outcome [2] | Potency [5] | outcome [6] | Potency [7] | Potency [8] | outcome [9] | Potency [10] | Potency [18] | outcome [19] | outcome [16]

COc1cc(NS(=O)(=O)c2ccc(N)cc2)nc(OC)n1
inactive: outcome [1] | outcome [2] | Potency [3] | outcome [4] | Potency [5] | outcome [6] | Potency [7] | Potency [8] | outcome [9] | Potency [10] | Potency [11] | Potency [18] | Potency [14] | outcome [19] | outcome [15]

Brc1ccc(-c2ccccc2)cc1
inactive: outcome [1] | Potency [17] | outcome [2] | Potency [5] | outcome [6] | Potency [7] | Potency [8] | outcome [9] | Potency [13] | Potency [18] | outcome [19] | outcome [16]

COc1ccc(OC)c(Cl)c1
inactive: outcome [1] | outcome [2] | Potency [3] | Potency [5] | outcome [6] | Potency [7] | outcome [9] | Potency [10] | Potency [11] | outcome [12] | Potency [18] | Potency [14] | outcome [19] | outcome [16]

CC(C)C(=O)OCc1cccc(OC(=O)[C@@H]2N3C(=O)[C@@H](NC(=O)Cc4ccccc4)[C@H]3SC2(C)C)c1
inactive: outcome [1] | outcome [2] | Potency [3] | Potency [20] | Potency [5] | Potency [7] | outcome [9] | Potency [10] | Potency [11] | outcome [12] | Potency [18] | Potency [14] | outcome [19] | outcome [15] | outcome [16]

C=COCCOCCOCCOC=C
inactive: outcome [1] | outcome [2] | Potency [3] | Potency [5] | outcome [6] | Potency [7] | Potency [8] | outcome [9] | Potency [10] | Potency [11] | outcome [12] | Potency [13] | Potency [18] | Potency [14] | outcome [19] | outcome [16]

CCCOC(OCCC)OCCC
inactive: outcome [1] | Potency [17] | outcome [2] | Potency [5] | outcome [6] | Potency [7] | outcome [9] | Potency [10] | Potency [11] | outcome [12] | Potency [13] | outcome [19]

CC(C)(C)OC(=O)c1ccc(O)cc1
inactive: outcome [1] | Potency [17] | outcome [2] | outcome [6] | Potency [7] | Potency [8] | outcome [9] | Potency [18] | Potency [14] | outcome [16]

O=C(O)C(=O)Cc1ccccc1
inactive: outcome [1] | outcome [2] | Potency [3] | Potency [20] | Potency [5] | outcome [6] | Potency [7] | Potency [8] | outcome [9] | Potency [11] | outcome [12] | Potency [18] | Potency [14] | outcome [19] | outcome [15] | outcome [16]

CCO[Si](CCCS)(OCC)OCC
inactive: outcome [1] | Potency [17] | outcome [2] | Potency [5] | outcome [6] | Potency [7] | Potency [8] | outcome [9] | Potency [11] | outcome [12] | Potency [13] | Potency [18] | outcome [19] | outcome [16]

Nc1ccc2cc(S(=O)(=O)O)cc(O)c2c1
inactive: outcome [1] | outcome [2] | Potency [3] | Potency [20] | Potency [5] | outcome [6] | Potency [7] | outcome [9] | Potency [10] | Potency [18] | Potency [14] | outcome [15]

c1ccc2c(c1)ccc1c3ccccc3ccc21
inactive: outcome [1] | Potency [17] | outcome [2] | outcome [6] | Potency [7] | Potency [8] | outcome [9] | Potency [10] | Potency [11] | outcome [12] | Potency [18] | outcome [19] | outcome [16]

C[Si](C)(C)C
inactive: outcome [1] | Potency [17] | outcome [2] | Potency [5] | outcome [6] | Potency [7] | Potency [8] | outcome [9] | Potency [10] | Potency [18] | outcome [19] | outcome [16]

CC1(CO)CN(c2ccccc2)NC1=O (stereo unspecified)
active: Potency [5] 24.3 µM
inactive: outcome [1] | outcome [2] | Potency [3] | outcome [6] | Potency [7] | Potency [8] | outcome [9] | Potency [10] | Potency [13] | Potency [14] | outcome [16]
